Screening results (PubChem)
Compounds with a hit are over-represented: about 1.1% of the library has one in this group of screens.
MIN6 prolif: MIN6 beta-cell proliferation induction; MIN6 cells proliferation, ATPlite luminescence, 48 h; cells starved in 0.2% serum; 100% = growth in 10% serum; proliferation, % at 10 µM; 330,000 tested, 0.29% active;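 active = compounds whose signal lies at least 3.5 SD above the mean of all wells on their plate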;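 also: 0% = DMSO-treated cells in low-serum medium and 100% = 10% serum control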
APOBEC3A inh: human APOBEC3A DNA deaminase inhibition; P31941; recombinant A3A, FAM/TAMRA ssDNA deamination fluorescence; inhibition, % at 20 µM; 330,000 tested, 0.41% active;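 active = at least 40% inhibition at 20 µM here, with at most 30% in a related deaminase screen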;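 also: plate controls were A3A with DMSO for no effect and wells lacking A3A enzyme for full effect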
Target sequence (P31941 whole entry, looked up): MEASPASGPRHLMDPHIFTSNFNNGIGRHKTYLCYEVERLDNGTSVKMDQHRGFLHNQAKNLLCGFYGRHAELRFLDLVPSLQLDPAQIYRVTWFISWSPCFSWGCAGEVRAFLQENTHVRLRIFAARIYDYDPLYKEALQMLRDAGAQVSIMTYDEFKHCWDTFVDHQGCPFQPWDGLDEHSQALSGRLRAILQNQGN
Bfl-1 A1 inh: inhibitors of the anti-apoptotic protein A1, read as caspase activation; 330,000 tested, 0.066% active; MEF A1-2A-BIM cells, Caspase-Glo 3/7 luminescence, 3 h; percent of clofoctol response, vehicle zero; caspase activation, % (test concentration not listed);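 active = over half of replicate activation scores above 10%, or exactly half above 10 with the replicate mean above 10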
A3G deaminase: APOBEC3G (human) deaminase inhibition | recombinant A3G, ssDNA deamination FAM/TAMRA fluorescence | inhibition, % at 20 µM | AID 493012 | 330,000 tested, 0.28% active;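 active = inhibition of at least 40% at 20 µM, with no more than 30% in the related APOBEC3A deaminase screen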;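 also: plate controls were DMSO wells with A3G for no effect and wells lacking A3G enzyme for full effect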
APOBEC3G confirm: confirmation of human APOBEC3G DNA deaminase inhibitors; inhibition, % at 20 µM; AID 493152; shares compounds with A3G deaminase; recombinant A3G ssDNA deaminase, UDG/FAM-TAMRA fluorescence; 890 tested, 72% active;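 active = inhibition reaching a set limit in any replicate at 20 µM, the limit being 80% of the first screen's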
UDG A3G counter: inhibits E. coli UDG, flagging false APOBEC3G inhibitors | shares compounds with A3G deaminase | UDG counterscreen, FAM/TAMRA oligo fluorescence | inhibition, % at 20 µM | 710 tested, under 10 active | AID 504715;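 active = compounds giving 40% or more inhibition at 20 µM in any one of the three replicates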;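 also: plate controls were DMSO wells with UDG and oligo for no effect and DMSO wells lacking both for full effect; inhibitors lower the FAM signal released by uracil excision and alkaline cleavage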
Starred values were filed as active, the others as inactive; . = no result shown.

SMILES	MIN6 prolif	APOBEC3A inh	Bfl-1 A1 inh	A3G deaminase	APOBEC3G confirm	others
NS(=O)(=O)c1ccc(-c2ccc(C=C3C(=O)NC(=O)NC3=O)o2)cc1	1.7	1.7	0.3	14.6	.
Cn1c(N)c(C(=O)COC(=O)Cc2ccccc2)c(=O)n(C)c1=O	-1.3	-1.5	0.1	-6.5	.
O=C(NCCCn1ccnc1)C(Cl)(Cl)Cl	2.0	4.0	-0.4	43.8*	-1.2
O=c1[nH]c(=S)n(C2CC2)c(O)c1/C=N/Nc1cccc2ccccc12	-3.4	1.9	1.5	55.0*	2.1
NS(=O)(=O)c1ccc(-c2ccc(C=C3C(=O)NC(=S)NC3=O)o2)cc1	-3.5	7.9	1.6	47.9*	47.1*
Cc1ccc(C(=O)c2cc(Br)ccc2N)cc1	0.8	2.4	1.2	7.5	.
C=CCn1c(O)c(C(CC)=NCCc2c[nH]c3ccccc23)c(=O)[nH]c1=O	-0.5	-2.1	0.1	0.2	.
Cn1c(NN=O)nc2ccccc21	-2.9	2.1	-2.0	58.9*	28.4*	UDG A3G counter=-1.2
O=c1[nH]c(=O)n(CCC2=CCCCC2)c(O)c1/C=N/Nc1ccccc1	0.0	0.6	-1.2	21.9	.
CCC(C)n1c(O)c(/C=N/Nc2ccccc2)c(=O)[nH]c1=S (stereo not given)	0.0	0.6	-1.4	48.8*	9.2
O=c1[nH]c(=O)n(CCC2=CCCCC2)c(O)c1/C=N/Nc1cccc2ccccc12	-5.7	1.9	-0.1	41.5*	26.6
